PubChem BioAssay AID1159580 (chemical genetic matrix, 2015)
About 2,000 (36%) of roughly 5,500 compounds were called active. Roughly 18% stayed inconclusive and do not appear here. Cut-off read from the data, not from the text of the source: active = normalized growth mostly below about 0.91 (no sharp cut-off); inconclusive = no clear call, values can overlap the other calls; inactive = mostly above about 0.92. The list shows a part of the results.

Assay: chemical genetic growth profiling, strain panel (AID 1159580);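 note: tested at 20 µM; growth read once vehicle control cultures reached saturation at 30 °C; 1 = growth at the plate median or of vehicle wells; lower values mean less growth of the strain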
Settings: S. cerevisiae deletion strains, growth OD

Measured: normalized growth

O=C1CC(c2ccc(O)c(O)c2)Oc2cc(O)cc(O)c21 (stereo not given)
inactive: locus YAL021C, strain ccr4, hits give low values 0.989 | locus YAL026C, strain drs2, hits give low values 1 | locus YAL030W, strain snc1, hits give low values 0.994 | locus YBL061C, strain skt5, hits give low values 0.984 | locus YBR009C, strain hhf1, hits give low values 1.01 | locus YBR023C, strain chs3, hits give low values 0.987 | locus YBR171W, strain sec66, hits give low values 0.993 | locus YBR231C, strain swc5, hits give low values 0.958 | locus YBR279W, strain paf1, hits give low values 1.01 | locus YCL011C, strain gbp2, hits give low values 1 | locus YCL016C, strain dcc1, hits give low values 1.01 | locus YCL061C, strain MRC1, hits give low values 0.989 | locus YCL069W, strain vba3, hits give low values 1.01 | locus YCR088W, strain abp1, hits give low values 0.999 | locus YDL005C, strain med2, hits give low values 0.977 | locus YDL040C, strain nat1, hits give low values 1.01 | locus YDR001C, strain nth1, hits give low values 1.01 | locus YDR069C, strain doa4, hits give low values 0.958 | locus YDR137W, strain rgp1, hits give low values 0.995 | locus YDR159W, strain sac3, hits give low values 0.995 | locus YDR195W, strain ref2 0.983 | locus YDR297W, strain sur2, hits give low values 1.01 | locus YDR334W, strain swr1, hits give low values 1.01 | locus YDR335W, strain msn5, hits give low values 0.994 | locus YDR392W, strain spt3, hits give low values 0.967 | locus YEL003W, strain gim4, hits give low values 0.994 | locus YEL037C, strain rad23, hits give low values 0.986 | locus YEL061C, strain CIN8 (second series), hits give low values 1.01 | locus YER015W, strain faa2, hits give low values 0.996 | locus YER016W, strain bim1, hits give low values 0.992 | locus YER111C, strain swi4, hits give low values 0.99 | locus YER155C, strain BEM2 (second series), hits give low values 0.984 | locus YFR010W, strain ubp6, hits give low values 0.97 | locus YGL167C, strain pmr1, hits give low values 0.991 | locus YGL173C, strain kem1, hits give low values 0.987 | locus YGL227W, strain vid30, hits give low values 1 | locus YGL240W, strain doc1, hits give low values 1.02 | locus YGL253W, strain hxk2, hits give low values 1.01 | locus YHR013C, strain ard1, hits give low values 0.974 | locus YHR027C, strain rpn1, hits give low values 1.01 | locus YHR142W, strain chs7, hits give low values 0.969 | locus YJL092W, strain hpr5, hits give low values 1 | locus YJL095W, strain BCK1 (second series), hits give low values 1 | locus YJL115W, strain asf1, hits give low values 1 | locus YJL129C, strain trk1, hits give low values 0.999 | locus YJL154C, strain vps35, hits give low values 1.02 | locus YJL164C, strain tpk1, hits give low values 0.973 | locus YJL166W, strain qcr8, hits give low values 1.01 | locus YKL160W, strain elf1, hits give low values 0.975 | locus YKR026C, strain gcn3, hits give low values 1.02 | locus YKR091W, strain srl3, hits give low values 0.994 | locus YLL001W, strain dnm1, hits give low values 0.992 | locus YLL026W, hits give low values 1 | locus YLL041C, strain sdh2, hits give low values 0.997 | locus YLR027C, strain aat2, hits give low values 1.01 | locus YLR221C, strain rsa3, hits give low values 0.998 | locus YLR258W, strain gsy2, hits give low values 0.992 | locus YLR262C, strain YPT6 (second series), hits give low values 1.01 | locus YLR320W, strain mms22, hits give low values 0.98 | locus YLR342W, strain FKS1, hits give low values 0.993 | locus YLR357W, strain rsc2, hits give low values 0.966 | locus YLR370C, strain arc18, hits give low values 1.01 | locus YLR384C, strain iki3, hits give low values 1.01 | locus YML120C, strain ndi1, hits give low values 1 | locus YMR058W, strain fet3, hits give low values 0.969 | locus YMR125W, strain sto1, hits give low values 0.995 | locus YMR129W, hits give low values 1 | locus YMR205C, strain PFK2, hits give low values 1 | locus YMR231W, strain pep5, hits give low values 0.996 | locus YNL071W, strain lat1, hits give low values 0.998 | locus YNL209W, strain ssb2, hits give low values 1 | locus YNL248C, strain rpa49, hits give low values 0.989 | locus YNL322C, strain KRE1 (second series), hits give low values 0.997 | locus YNR049C, strain mso1, hits give low values 1 | locus YOR001W, strain rrp6, hits give low values 0.997 | locus YOR070C, strain gyp1, hits give low values 0.992 | locus YOR080W, strain dia2, hits give low values 0.984 | locus YOR083W, strain WHI5, hits give low values 0.951 | locus YOR106W, strain vam3, hits give low values 0.984 | locus YOR265W, strain rbl2, hits give low values 1 | locus YOR270C, strain vph1, hits give low values 1.08 | locus YOR290C, strain snf2, hits give low values 0.995 | locus YPL051W, strain arl3, hits give low values 0.975 | locus YPL078C, strain atp4, hits give low values 0.991 | locus YPL106C, strain sse1, hits give low values 0.993 | locus YPL240C, strain hsp82, hits give low values 1.01

O[Si](CCCN1CCCCC1)(c1ccc(F)cc1)C1CCCCC1 (stereo not given)
inactive: locus YAL040C, strain CLN3, hits give low values 0.964 | locus YCL061C, strain MRC1 (second series), hits give low values 0.986 | locus YDR363W, strain ESC2, hits give low values 0.988 | locus YER002W, strain NOP16, hits give low values 1.04 | locus YGR229C, strain SMI1, hits give low values 0.972 | locus YJR075W, strain HOC1, hits give low values 1.02 | locus YMR263W, strain SAP30, hits give low values 1 | locus YNL175C, strain NOP13, hits give low values 0.995 | locus YNL197C, strain WHI3, hits give low values 1.01 | locus YNL224C, strain SQS1, hits give low values 1.01 | locus YNL322C, strain KRE1, hits give low values 0.982 | locus YOR083W, strain WHI5 (second series), hits give low values 1.08 | locus YPL055C, strain LGE1, hits give low values 0.981 | locus YPL241C, strain CIN2, hits give low values 0.994
